Screening results as filed in PubChem.
Rows were chosen to be rich in hits. Some 4.6% of all compounds tested hit in one or more screens of this group.
Peg3 promoter – reduces Peg3 promoter-driven luciferase expression in HeLa; inhibition, % at 20 µM; hit rate 1.7% among 360,000; HeLa PEG-Prom luciferase reporter, luminescence, overnight; AID 588405;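 active = inhibition of at least 50% at 20 µM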
HIF-2a inh – inhibitors of HIF-2a. AID 624352. hit rate 0.72% among 360,000. inhibition, % at 18.8 µM. 786-0 RCC cells HIF-2a reporter, luciferase luminescence, overnight;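 active = inhibition of the luminescence signal of 40% or more relative to plate controls, in a single-dose primary screen at 18.75 µM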
Mdm2-MdmX inh – inhibitors of human Mdm2/MdmX interaction; O15151+Q00987; SaOS-2 split-luciferase Mdm2/MdmX complementation, luminescence; inhibition, % at 8 µM; hit rate 3% among 330,000; AID 485346;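 active = inhibition of at least 50% at 8 µM in the primary screen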
Target sequence (O15151 whole entry, looked up): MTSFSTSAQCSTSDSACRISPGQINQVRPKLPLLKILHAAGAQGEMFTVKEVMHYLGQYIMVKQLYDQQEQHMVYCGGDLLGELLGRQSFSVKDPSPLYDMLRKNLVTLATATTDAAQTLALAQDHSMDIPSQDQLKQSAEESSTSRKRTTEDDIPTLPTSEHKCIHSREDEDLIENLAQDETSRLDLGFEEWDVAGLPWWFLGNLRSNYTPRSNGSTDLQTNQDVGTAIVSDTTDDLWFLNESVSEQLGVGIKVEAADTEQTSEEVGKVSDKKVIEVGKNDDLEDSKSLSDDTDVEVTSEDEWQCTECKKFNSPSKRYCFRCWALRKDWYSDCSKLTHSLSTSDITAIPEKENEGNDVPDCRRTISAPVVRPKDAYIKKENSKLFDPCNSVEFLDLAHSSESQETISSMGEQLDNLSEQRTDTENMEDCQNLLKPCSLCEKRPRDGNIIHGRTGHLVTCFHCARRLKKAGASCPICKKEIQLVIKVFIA
Target sequence (Q00987 whole entry, looked up): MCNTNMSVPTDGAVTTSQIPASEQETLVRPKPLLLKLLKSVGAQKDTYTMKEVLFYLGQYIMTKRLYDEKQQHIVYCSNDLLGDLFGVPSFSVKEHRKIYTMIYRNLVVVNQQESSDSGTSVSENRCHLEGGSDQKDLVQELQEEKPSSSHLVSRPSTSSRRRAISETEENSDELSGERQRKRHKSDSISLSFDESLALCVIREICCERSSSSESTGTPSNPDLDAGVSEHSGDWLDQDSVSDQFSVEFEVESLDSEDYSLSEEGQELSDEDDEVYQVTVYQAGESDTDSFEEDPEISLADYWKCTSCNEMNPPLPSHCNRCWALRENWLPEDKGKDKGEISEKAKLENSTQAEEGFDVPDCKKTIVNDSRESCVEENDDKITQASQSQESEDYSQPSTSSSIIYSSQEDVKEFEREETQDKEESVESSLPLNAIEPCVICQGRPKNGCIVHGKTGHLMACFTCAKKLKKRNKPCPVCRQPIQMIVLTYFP
ABHD5 PLIN5 PPI – inhibitors of human ABHD5-perilipin-5 interaction | hit rate 0.78% among 360,000 | Split G. princeps luciferase complementation, luminescence, 4 h | Q00G26+Q8WTS1 | AID 602281 | inhibition, % at 4 µM;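 active = inhibition above the mean inhibition across every tested compound plus 3 SD, cut at about 22% in these data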;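 also: 0% = DMSO only wells and the 100% control is not disclosed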
KKLEB cytotox – reduces viability of KKLEB cystic fibrosis airway cells; KKLEB CF airway cells viability, ATPlite luminescence, overnight; active compounds read low; cells stimulated with P. aeruginosa culture filtrate; activity change (cytotoxicity), % at 5 µM; hit rate 0.36% among 360,000; AID 602141;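 active = corrected activity change at or below -50% at 5 µM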
CF NFkB block – inhibitors of cystic fibrosis induced NF-kB | KKLEB NF-kB-GFP reporter, PAF-induced, GFP fluorescence overnight | inhibition, % at 5 µM | hit rate 0.86% among 360,000 | AID 588850;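 active = at least 50% inhibition at 5 µM, scaled per plate between neutral and stimulator controls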;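 also: PAF is a Pseudomonas aeruginosa culture filtrate used as stimulus; plate controls were PAF-stimulated DMSO wells for no effect and unstimulated DMSO wells for full effect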
Mdm2 MdmX conf – confirmation of human Mdm2/MdmX interaction inhibitors. shares compounds with Mdm2-MdmX inh. inhibition, % at 8 µM. Mdm2-MdmX binding, luminescent assay. AID 489028. hit rate 55% among 10,000; in the data active = inhibition above about 40%
FLuc counter – counter-screen for Mdm2/MdmX inhibitors: full-length luciferase | hit rate 77% among 6,200 | AID 504607 | SaOS-2 full-length luciferase counterscreen, luminescence | inhibition, % at 8 µM | shares compounds with Mdm2-MdmX inh;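 active = mean inhibition at 8 µM reaching about 37%, which flags the compound as non-specific, limit read from the data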;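 also: p53-null SaOS-2 cells with luciferase driven by a doxycycline-inducible promoter; compound on cells about two nights before reading with doxycycline added after day one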
* marks the source's active call; other numbers are inactive results; x = not tested or not shown.

SMILES | Peg3 promoter | HIF-2a inh | Mdm2-MdmX inh | ABHD5 PLIN5 PPI | KKLEB cytotox | CF NFkB block | Mdm2 MdmX conf | others
COc1ccc(CC2(c3ccccc3)NC(=O)NC2=O)cc1 (configuration not stated) | 24 | 14 | x | 8 | -1 | -11 | x
CC(C)(C)OC(=O)NCc1ccc(NC(=O)c2nc[nH]c2C(=O)N[C@@H](Cc2ccccc2)C(=O)OCc2ccccc2)cc1 | 37 | 2 | 60* | -12 | -1 | 20 | 16
O=C(Nc1ccc(-c2nc3ccc(NC(=O)c4cccs4)cc3[nH]2)cc1)c1cccs1 | 66* | 15 | 95* | 6 | -8 | 7 | 47* | FLuc counter=34
COc1cccc(/C=N/Nc2nc(Nc3ccc([N+](=O)[O-])cc3)nc(N3CCCC3)n2)c1O | 62* | 0 | 96* | 9 | -43 | 97* | 89* | FLuc counter=39*
COc1ccc2c(-c3cnc(N4CCOCC4)nc3)c(-c3ccc(S(C)(=O)=O)cc3)sc2c1 | 4 | 4 | 68* | -3 | 9 | -30 | -2
Cn1c(=O)c2c(nc(NCC3CCCC(CN)C3)n2Cc2ccc(Cl)cc2Cl)n(C)c1=O (configuration not stated) | 34 | 23 | 58* | 3 | -5 | -12 | 42* | FLuc counter=65*
CCNC(=S)N/N=C/c1ccc(OCCOc2ccccc2C)cc1 | 15 | 1 | 37 | 3 | 2 | 1 | x
O=C(/C=C\c1ccco1)Nc1nc(-c2ccccc2)cs1 | -99 | -163 | -27 | 4 | -6 | 12 | x
CCCCNc1c(-c2cccc(-c3ccc(OC)cc3)c2)nc2cc(C)ccn12 | 89* | -81 | 92* | -16 | -13 | 20 | -1
COCc1c(C(=O)Nc2cccc(S(=O)(=O)N3CCCCC3)c2)oc2ccccc12 | 22 | -12 | 22 | 6 | -15 | 17 | x
COc1cccc(/C=N/NC(=O)CNC(=O)COc2cccc(C)c2)c1O | 44 | 9 | 54* | -5 | 0 | 8 | 47* | FLuc counter=45*
CCc1ccc2[nH]c3nc(SCc4nnc(-c5ccc(C)cc5)o4)nnc3c2c1 | 34 | 6 | 70* | -2 | -14 | -1 | 27
O=C(CC(O)(c1ccccc1)C(F)(F)C(F)F)c1cccs1 (configuration not stated) | 3 | 3 | 19 | -2 | 0 | 6 | x
COc1ccc(NC(=O)C(c2ccnc3ccccc23)n2c(=O)c(-c3ccccc3)nc3ccccc32)cc1 (configuration not stated) | x | -12 | x | 0 | x | x | x
COc1ccccc1NS(=O)(=O)c1cc(NC(=O)c2sc3cc(Cl)ccc3c2Cl)ccc1C | 21 | 6 | 53* | 2 | -30 | 39 | 33 | FLuc counter=104*
O=C(N/N=C/c1cc([N+](=O)[O-])ccc1O)c1cccc2ccccc12 | 23 | 8 | 62* | -6 | -23 | 16 | 68* | FLuc counter=43*
O=C(NCCN1CCCC1)c1ccc(Cn2c(=S)[nH]c3cc4c(cc3c2=O)OCO4)cc1 | -5 | 13 | -3 | -6 | 33 | -8 | x
CCC(=O)N/C(N)=N/c1nc(C)c2cc(OC)ccc2n1 | -169 | -270 | 62* | 0 | -10 | -44 | 41* | FLuc counter=61*
CCOC(=O)[C@]12CCCC=C1N(Cc1ccc3c(c1)OCO3)C(=O)[C@H](CC(=O)NCCc1ccccc1OC)C2 | x | 9 | x | 4 | x | x | x
CC(=O)Oc1ccc(N2C(=O)c3cccc4c([N+](=O)[O-])ccc(c34)C2=O)cc1 | 47 | 16 | 70* | -1 | 0 | 14 | 5
C=C(C)[C@@H]1CC[C@]2(C(=O)O)CC[C@]3(C)C(CCC4[C@@]5(C)CC[C@H](O)C(C)(C)C5CC[C@]43C)C12 (some centres not stated) | 90* | 2 | 94* | 1 | -76* | 79* | 7
Cn1c(N)c(C(=O)CCl)c(=O)n(Cc2ccccc2)c1=O | 27 | 28 | 26 | 8 | -6 | -2 | x
NC(c1ccccc1)c1csc(NC(=O)NCC2CCCCC2)n1 (configuration not stated) | 18 | -3 | x | 4 | -24 | 17 | x
Cc1ccc(CCNC(=O)CN2C(=O)COc3ccc(S(=O)(=O)N4CCOCC4)cc32)cc1 | 3 | 7 | 21 | 0 | 5 | -6 | x
COc1ccc(CN2CCC[C@]3(N[C@H](c4ccc(C(F)(F)F)cc4)[C@@H]4C(=O)N(Cc5ccccc5)C(=O)[C@@H]43)C2=O)cc1 | -1 | 15 | x | -2 | 9 | -6 | x
